Results taken from PubChem BioAssay (NCI).
This is part of a sample that, as a whole, favours compounds with a hit. Of some 79,000 tested, about 15% had one in any assay. Unmarked numbers belong to inactive results. Rule as the data show it: active = growth inhibition above about 70%; inactive = the rest.

Experiment: NCI Yeast Anticancer Drug Screen. Data for the cln2 rad14 strain (AID 165);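 also: 0% = growth equal to vehicle treated cultures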
Conditions: S. cerevisiae cln2 rad14 strain, at 50.0 µM, active compounds read high
Procedure, shortened: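 Growth of compound-exposed yeast (cln2 rad14 genotype) measured and expressed as inhibition relative to vehicle.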

| Compound | growth inhibition [%] |
| --- | --- |
| Cc1cc(C)cc(NCCC#N)c1 | -1.75 |
| CCC/C=C(/C(C)=O)C(=O)OCC | 0.2 |
| Nc1ccc(N=Nc2ccc(O)cc2)c(N)n1 | 2.85 |
| Cc1cccc(CO)c1 | -57 |
| Cc1cc(O)ccc1O | -5.05 |
| c1ncc2[nH]cnc2n1 | -69.2 |
| O=S(=O)(Cc1ccccc1)c1ccccc1 | -0.8 |
| CC1C(=O)c2ccccc2CC1C(=O)O (centres undefined) | -22.2 |
| CC(=O)OCCC(C)CCC=C(C)C (centres undefined) | -18.1 |
| N#CCCN(CCCN1CCOCC1)CN1C(=O)c2ccccc2C1=O | 5.8 |
| CC1(C)OC(=O)C(c2ccsc2)C(=O)O1 | 32.8 |
| O=C(NCc1ccco1)Nc1c(Cl)cc(Cl)cc1Cl | 2.65 |
| CSC[C@H](NC(=O)COc1cccc2cnccc12)C(=O)NC(Cc1ccccc1)C(O)C(=O)N1CSC[C@H]1C(=O)NC(C)(C)C (some centres undefined) | 17.6 |
| O=C(O)c1ccccc1NCc1ccco1 | 7.85 |
| COC(=O)c1ccccc1Br | -22.1 |
| Oc1ccc(N=Nc2ccc(Br)cc2)c(O)c1 | -20.1 |
| CCOc1ccc(I)cc1 | 36.8 |
| C=CC(O)CCC (centres undefined) | 1.3 |
| CC(=O)c1cc2c(cc1F)C(C)(C)CCC2(C)C | -32.5 |

Experiment: NCI Yeast Anticancer Drug Screen. Data for the bub3 strain (AID 167)
Conditions: S. cerevisiae bub3 mutant strain, at 50.0 µM, active compounds read high
Procedure, shortened: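 Compounds were applied to a genetically altered yeast strain carrying a cell-cycle control defect. Growth inhibition was scored against vehicle-treated controls.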

| Compound | growth inhibition [%] |
| --- | --- |
| NC(C(=O)O)c1ccc([N+](=O)[O-])cc1 (centres undefined) | -0.4 |
| CC(=O)OCC1OC(OC2=C(CC=C(C)C)C(=O)c3ccccc3C2=O)C(OC(C)=O)C(OC(C)=O)C1OC(C)=O (centres undefined) | -12.7 |
| CCCCC/C=N/Nc1nc(C)cc(=O)[nH]1 | -2.9 |
| Cc1ccc(Cl)cc1N1C(=O)CC(Sc2ccccc2N)C1=O (centres undefined) | 30.8 |
| O=C(O)c1ccnc(Br)c1 | -27.3 |
| O=C(CCl)Nc1ccc2c(c1)C(=O)c1ccc(NC(=O)CCl)cc1C2=O | -21.2 |
| CC(CC(=O)c1ccccc1)c1ccccc1 (centres undefined) | -19.4 |
| CCOC(=O)/C(C#N)=C/c1cccc(C)c1 | 23.2 |
| Cc1ccc(Cl)cc1NC(=O)N(C)CCO | 4.05 |
| N/N=C(/Cc1ccccc1)NNC(N)=S | -12 |
| COc1ccc(-c2cc(-c3cc(-c4ccc(OC)cc4)nc(N)n3)nc(N)n2)cc1 | -2.65 |
| CCCCC1C(=O)N(c2ccccc2)N(c2ccccc2)C1=O | -4.2 |
| CCCCOC(=O)c1ccc(C(C)C)cc1 | 7.55 |
| Cc1ccc(C(=O)c2ccccc2)c(C)c1 | -2.5 |
| C[N+](C)=c1ccc2nc3c(cc(Nc4ccccc4)c4ccccc43)oc-2c1 | 38 |
| COc1ccccc1C1OC2=Nc3cc(C)c(C)cc3NC2C1=O (centres undefined) | -21.1 |
| Cc1cc(C)cc(NCCC#N)c1 | 11.8 |
| CCC/C=C(/C(C)=O)C(=O)OCC | -19.8 |

| Compound | growth inhibition [%] |
| --- | --- |
| Nc1ccc(N=Nc2ccc(O)cc2)c(N)n1 | 22.7 |
| Cc1cccc(CO)c1 | -18.4 |
| Cc1cc(O)ccc1O | 3.5 |
| c1ncc2[nH]cnc2n1 | 8.15 |
| O=S(=O)(Cc1ccccc1)c1ccccc1 | -17.5 |
| CC1C(=O)c2ccccc2CC1C(=O)O (centres undefined) | -5.1 |
| CC(=O)OCCC(C)CCC=C(C)C (centres undefined) | -16.9 |
| N#CCCN(CCCN1CCOCC1)CN1C(=O)c2ccccc2C1=O | 34.6 |
| O=C(NCc1ccco1)Nc1c(Cl)cc(Cl)cc1Cl | -13.4 |
| CSC[C@H](NC(=O)COc1cccc2cnccc12)C(=O)NC(Cc1ccccc1)C(O)C(=O)N1CSC[C@H]1C(=O)NC(C)(C)C (some centres undefined) | 2.3 |
| O=C(O)c1ccccc1NCc1ccco1 | -19.6 |
| COC(=O)c1ccccc1Br | -3.75 |
| Oc1ccc(N=Nc2ccc(Br)cc2)c(O)c1 | 33.6 |
| CCOc1ccc(/C=N/N=C(N)N)cc1OCC | -8.4 |
| CCOc1ccc(I)cc1 | -0.75 |
| C=CC(O)CCC (centres undefined) | -1.6 |
| CC(=O)c1cc2c(cc1F)C(C)(C)CCC2(C)C | -20.1 |
